# Source: PubChem BioAssay (NCI)
# The panel holds about 83,000 compounds, 20% with a hit somewhere; the sample as a whole holds those more often.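 48-hour exposure, single concentration, 96-well plates; percent growth endpoint where 0 means no net growth. Active: below 10.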 Activity calls are given as the source filed them.
# Tested on: UACC-257 melanoma
# Test: NCI-60 one-dose screen, 48 h (100 = growth as untreated, 0 = no growth, -100 = all killed)
# Conditions: 10 µM unless noted
row,Structure (SMILES),growth
1,COc1ccc(C(=O)c2cc3c(N)c(C(=O)Nc4ccc(Br)cc4)sc3nc2C)cc1,79.8% (inactive)
2,CCOC(=O)Oc1c(OC)cc(C(=O)O[C@@H]2C[C@@H]3CN4CCc5c([nH]c6cc(OC)ccc56)[C@H]4C[C@@H]3[C@H](C(=O)OC)[C@H]2OC)cc1OC,94% (inactive)
3,COc1ccc(-c2nc(N/N=C/c3ccco3)nc(N3CCOCC3)c2C#N)cc1,94.8% (inactive)
4,CCC(=O)c1ccc(O)c(OC)c1,85.7% (inactive)
5,COc1ccc(-c2nc(N=Nc3c(O)[nH]c4ccccc34)nc(N3CCOCC3)c2C#N)cc1,73.6% (inactive)
6,CCCCCCCCCCCCCCCC(=O)OC[C@@]1(O)C[C@@]23CC[C@@H]4C(C)(C)[C@H](O)CC[C@@]4(C)[C@@H]2CC[C@H]1C3,110% (inactive)
7,FC(F)(F)Oc1cccc(-c2cc(NCCCCCCNc3cc(-c4cccc(OC(F)(F)F)c4)nc4ccc(N5CCCC5)cc34)c3cc(N4CCCC4)ccc3n2)c1,-9.02% (active)
8,COc1ccc(C2=C(c3ccccc3)c3ccc(OC(C)=O)cc3OC2(C)C)cc1,145% (inactive)
9,Cc1c2c(cc[n+]1Cc1ccc(F)cc1)c1ccc(OCc3cccc(F)c3)cc1n2Cc1cccc(F)c1,-86% (active)
10,CC1=CC2(C)/C=C(C)/C=C\CC(O)/C=C3/C=CC(=C4C(=O)OC2(CC1C)C4=O)OC3 (stereo unspecified),-57% (active)
11,O=C1OC(=O)C2C1CC=CC2c1ccccc1 (stereo unspecified),107% (inactive)
12,C=C(C)[C@H]1CC/C(C)=C/CC[C@]2(C)O[C@H]2CC/C(COC(=O)[C@@H](OC(C)=O)[C@H](NC(=O)c2ccccc2)c2ccccc2)=C\[C@@H]1O,83.1% (inactive)
13,O=C(O)c1cn(C2CC2)c2cc(N3CCN(C(=O)C[n+]4cccc5ccccc54)CC3)c(F)cc2c1=O,82.3% (inactive)
14,COc1ccc(Nn2c(SCC(=O)Nc3nc(-c4ccc(Cl)cc4)cs3)nc(C)c2C)cc1,48.9% (inactive)
15,Cn1c2c(Cl)c(Cl)ccc2c2cc(N)[nH]c(=O)c21,97.9% (inactive)
16,CC(=O)c1c[nH]c2ccc(-c3ccnc(Nc4ccc(NC(=O)c5cccc(F)c5)c(CN5CCOCC5)c4)n3)cc12,4.48% (active)
17,Clc1nc(Nc2ccccc2)nc(Nc2ccccc2)n1,130% (inactive)
18,O=C1Nc2c(ccc(Cl)c2Cl)/C1=C/c1ccccn1,-20.9% (active)
19,Cc1ccc2nc3c(cc2c1)CSc1nnc(-c2ccc[nH]c2=S)n1N3,103% (inactive)
20,CN1CCN(C(=O)[C@]2(C)CC[C@]3(C)CC[C@]4(C)C(=CC(=O)[C@@H]5[C@@]6(C)CCC(=O)NC(C)(C)[C@@H]6CC[C@]54C)[C@@H]3C2)CC1,103% (inactive)
21,COc1ccc(-c2nn(Cc3ccccc3)c3c2-c2oncc2CC3)cc1OC,89.9% (inactive)
22,O=c1[nH]c2c(s1)CCCC2CN1CCCCC1 (stereo unspecified),92% (inactive)
23,CC(C)(C)CC(C)(C)Nc1c(-c2ccc3c(c2)OCO3)nc2cnccn12,101% (inactive)

# Tested on: M14 melanoma
# Test: as above
# Conditions: 10 µM unless noted
row,Structure (SMILES),growth
1,CC(C)Cc1ccc(C(C)C(=O)NCc2ccc(Cn3c(=O)sn(-c4ccc(Cl)cc4)c3=O)cc2)cc1 (stereo unspecified),84.7% (inactive)
2,COc1ccc(Cn2nc3c(c2-c2cc(OC)c(OC)c(OC)c2)-c2oncc2CC3)cc1,84.6% (inactive)
3,Cc1ccc(C(c2c(O)c3cc(Br)ccc3[nH]c2=O)c2c(O)c3cc(Br)ccc3[nH]c2=O)cc1,93.3% (inactive)
4,CN1CCN(Cc2ccc(NC(=O)c3cncc(C#Cc4cnccc4C(F)(F)F)c3)cc2C(F)(F)F)CC1,35.2% (inactive)
5,COc1ccc(/C=C/c2n[nH]c3ccc(N4CCOC4=O)cc23)cc1,26.9% (inactive)
6,COc1cc2nnn3c4ncccc4c(N=O)c3c2cc1OC,104% (inactive)
7,Cc1cc2nc(-c3ccccc3)c(-c3ccccc3)nc2cc1C,113% (inactive)
8,Cc1ccc2[nH]c(=O)cc(-n3nncc3COc3ccc(C=O)cc3)c2c1,103% (inactive)
9,CCCOc1nc(SCCC)nc2c1cnn2-c1ccccc1,109% (inactive)
10,NC(=O)c1cccc(-c2ccccc2N2CCCCC2)c1,94.6% (inactive)
11,COc1cc2ncnc(Nc3ccc(C(=O)/C=C/c4ccc(C(F)(F)F)cc4F)cc3)c2cc1OC,97.9% (inactive)
12,CC(=O)OCCCCCNc1ccccc1,113% (inactive)
13,O=C(Nc1sc2c(c1C(=O)O)CCCC2)c1cccc(C(F)(F)F)c1,98.8% (inactive)
14,CCN1C(=O)N(CC)C2NC(SC)=NC21 (stereo unspecified),100% (inactive)
15,C/C(=C(/c1ccccc1)c1ccc(OCC(O)CN2CCOCC2)cc1)c1ccccc1 (stereo unspecified),-45.1% (active)
16,COc1ccc(C(=O)c2cc3c(N)c(C(=O)Nc4ccc(Br)cc4)sc3nc2C)cc1,74.1% (inactive)
17,CCOC(=O)Oc1c(OC)cc(C(=O)O[C@@H]2C[C@@H]3CN4CCc5c([nH]c6cc(OC)ccc56)[C@H]4C[C@@H]3[C@H](C(=O)OC)[C@H]2OC)cc1OC,72.1% (inactive)
18,COc1ccc(-c2nc(N/N=C/c3ccco3)nc(N3CCOCC3)c2C#N)cc1,85.3% (inactive)
19,CCC(=O)c1ccc(O)c(OC)c1,101% (inactive)

row,Structure (SMILES),growth
1,COc1ccc(-c2nc(N=Nc3c(O)[nH]c4ccccc34)nc(N3CCOCC3)c2C#N)cc1,60.9% (inactive)
2,CCCCCCCCCCCCCCCC(=O)OC[C@@]1(O)C[C@@]23CC[C@@H]4C(C)(C)[C@H](O)CC[C@@]4(C)[C@@H]2CC[C@H]1C3,-30.4% (active)
3,FC(F)(F)Oc1cccc(-c2cc(NCCCCCCNc3cc(-c4cccc(OC(F)(F)F)c4)nc4ccc(N5CCCC5)cc34)c3cc(N4CCCC4)ccc3n2)c1,-84% (active)
4,COc1ccc(C2=C(c3ccccc3)c3ccc(OC(C)=O)cc3OC2(C)C)cc1,110% (inactive)
5,Cc1c2c(cc[n+]1Cc1ccc(F)cc1)c1ccc(OCc3cccc(F)c3)cc1n2Cc1cccc(F)c1,-82.1% (active)
6,CC1=CC2(C)/C=C(C)/C=C\CC(O)/C=C3/C=CC(=C4C(=O)OC2(CC1C)C4=O)OC3 (stereo unspecified),-77.1% (active)
7,O=C1OC(=O)C2C1CC=CC2c1ccccc1 (stereo unspecified),97.4% (inactive)
8,C=C(C)[C@H]1CC/C(C)=C/CC[C@]2(C)O[C@H]2CC/C(COC(=O)[C@@H](OC(C)=O)[C@H](NC(=O)c2ccccc2)c2ccccc2)=C\[C@@H]1O,90.6% (inactive)
9,O=C(O)c1cn(C2CC2)c2cc(N3CCN(C(=O)C[n+]4cccc5ccccc54)CC3)c(F)cc2c1=O,64.8% (inactive)
10,COc1ccc(Nn2c(SCC(=O)Nc3nc(-c4ccc(Cl)cc4)cs3)nc(C)c2C)cc1,62.5% (inactive)
11,Cn1c2c(Cl)c(Cl)ccc2c2cc(N)[nH]c(=O)c21,97.8% (inactive)
12,CC(=O)c1c[nH]c2ccc(-c3ccnc(Nc4ccc(NC(=O)c5cccc(F)c5)c(CN5CCOCC5)c4)n3)cc12,-19.4% (active)
13,Clc1nc(Nc2ccccc2)nc(Nc2ccccc2)n1,118% (inactive)
14,O=C1Nc2c(ccc(Cl)c2Cl)/C1=C/c1ccccn1,69.9% (inactive)
15,Cc1ccc2nc3c(cc2c1)CSc1nnc(-c2ccc[nH]c2=S)n1N3,93% (inactive)
16,CN1CCN(C(=O)[C@]2(C)CC[C@]3(C)CC[C@]4(C)C(=CC(=O)[C@@H]5[C@@]6(C)CCC(=O)NC(C)(C)[C@@H]6CC[C@]54C)[C@@H]3C2)CC1,105% (inactive)
17,COc1ccc(-c2nn(Cc3ccccc3)c3c2-c2oncc2CC3)cc1OC,127% (inactive)
18,O=c1[nH]c2c(s1)CCCC2CN1CCCCC1 (stereo unspecified),90.6% (inactive)
19,CC(C)(C)CC(C)(C)Nc1c(-c2ccc3c(c2)OCO3)nc2cnccn12,45.9% (inactive)
